Bioassay records (PubChem)
CRFR2-BP ag = CRF-BP/CRF-R2 complex agonism. HEK293 CRF-R2/CRF-BP, calcium dye fluorescence (FLIPR); percent of saturating CRF peptide response. activation, % at 13.2 µM. actives 0.46% (n = 350,000). AID 588473;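 active = activation of at least 50%, plus an integration ratio under a set limit after plate pattern correction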
cardiac RTF act = cardiac RTF calcium sensitization; actives 0.24% (n = 340,000); AID 493008; P19429+P45379; activation, % at 7.2 µM; IANBD-labeled TnC RTF fluorescence at EC20 calcium; 0% EC20 calcium, 100% full calcium;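 active = activation above the mean over all tested compounds plus 3 SD, cut at about 30% in these data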;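 also: rise in fluorescence read as greater calcium sensitivity of cardiac thin filaments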
CRFR2-BP antag = CRF-BP/CRF-R2 complex antagonism; HEK293 CRF-R2/CRF-BP, CRF-induced calcium fluorescence; inhibition, % at 11.8 µM; actives 0.59% (n = 350,000);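 active = inhibition of the ligand-induced calcium signal above about 50% at the single tested concentration, limit read from the data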
RTF Ca sens inh = cardiac RTF calcium desensitization; P19429+P45379; IANBD-labeled cardiac RTF, Ca2+ fluorescence; inhibition, % at 7.15 µM; actives 0.12% (n = 340,000); AID 493244;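 active = inhibition above the mean inhibition of all tested compounds plus 3 SD, cut at about 17% in these data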;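 also: assay run at fixed EC70 calcium of 1.6 mM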
Myeloid diff 2 = promotes myeloid progenitor differentiation | AID 624256 | calls only at 10 µM | actives 1% (n = 360,000) | ER-HoxA9 myeloid progenitors, lysozyme-GFP differentiation, flow cytometry;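 active = normalized GFP-positive differentiation at or above the plate's own cutoff, the solvent-only control mean plus 3 SD; inconclusive = no clear call, values can overlap the other calls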;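 also: cells exposed to compound for four days before flow analysis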
Large screens that a line does not name were inactive. An excerpt weighted towards active compounds, which were near 2.2% of everything screened.

Cc1c(Cl)c([N+](=O)[O-])nn1Cc1ccc(C(=O)Nc2ccc(Cl)cn2)o1	none
Cc1cccn2c(/C=N/OCc3cccc(F)c3)c(-c3ccc(Cl)cc3)nc12	CRFR2-BP antag 95.4
CCc1c(C)nc(SCC(=O)N2CCN(c3ccccc3OC)CC2)[nH]c1=O	CRFR2-BP antag 57.6
CCOC(=O)c1cc2c(=O)c3cc(C)ccc3oc2nc1C	CRFR2-BP antag 67
CC(C)(C)CC(C)(C)NC(=S)Nc1ccc2nc(-c3ccccn3)c(-c3ccccn3)nc2c1	none
Cc1nc2nc(C)n(CCN3CCOCC3)c(=O)c2c(-c2cccc([N+](=O)[O-])c2)c1C(=O)CCCCCCCCCCN1CCC(c2ccccc2)(c2ccccc2)CC1	none (no result: Myeloid diff 2)
O=C(CN1C(=O)c2ccccc2C1=O)c1ccccc1	none
C/C(=N/N=C/c1ccc(N(C)C)cc1)c1ccccc1	none
Cc1onc(-c2ccccc2Cl)c1C(=O)N(Cc1nc(-c2ccccc2)no1)C1CCCCC1	Myeloid diff 2 active
Cc1cc2nc(C)n(CCCN)c2cc1C	CRFR2-BP antag 54
O=C1N/C(=C\c2ccccc2)c2ccccc21	Myeloid diff 2 active
O=C(c1cc(COc2cccc(C(F)(F)F)c2)on1)N1C[C@H]2CC[C@H]1C2	none
O=C1/C(=C\c2cc(Br)cc(Br)c2O)SC(=S)N1Cc1ccccc1	CRFR2-BP antag 64
O=C(CN1CCCC1)Nc1ccccc1Sc1ccccc1	CRFR2-BP ag 52
CN(Cc1ccccc1)c1ccc(C(=O)O)cc1[N+](=O)[O-]	none
O=c1[nH]c(SCc2n[nH]c(=S)n2-c2ccccc2)nc2sc3c(c12)CCC3	CRFR2-BP antag 93.1
COc1ccc(Oc2cc(C(F)(F)F)cnc2C(N)=O)cc1	none
Cc1cc([N+](=O)[O-])c2ccccc2c1NS(=O)(=O)c1ccccc1	CRFR2-BP antag 119
CC1(C)Cc2c(sc(NC(=O)c3ccc4ncsc4c3)c2C(N)=O)C(C)(C)N1	none
N=c1c2c(n(Cc3ccc(Cl)cc3)c3c1CCC3)CCC2	none
CC1=C(C(=O)N(C(C)C)C(C)C)CC(CC(=O)NCCCCc2ccccc2)C(=O)N1Cc1ccc(C(C)(C)C)cc1 (stereo not drawn)	Myeloid diff 2 active (no result: CRFR2-BP ag, cardiac RTF act, CRFR2-BP antag, RTF Ca sens inh)
COc1ccc(C(=O)c2sc(Nc3cccc(OC)c3)c(C(=O)Nc3cccc(C)c3C)c2N)cc1	CRFR2-BP ag 121
CC(C)Cn1c(SC(C)C(=O)Nc2ccc3c(c2)OCCO3)nc2ccccc2c1=O (stereo not drawn)	none
Cc1cc(C(F)(F)F)c(C#N)c(SCC(=O)Nc2nc3cc(Br)ccc3s2)n1	Myeloid diff 2 active
Cc1c(-c2ccccc2)nc2ccccc2c1C(=O)Oc1ccc([N+](=O)[O-])cc1	none
Cc1ccc(-n2c(-c3ccc(Cl)cc3)n[nH]c2=S)c(C)c1	Myeloid diff 2 active
O=C1NC(=S)S/C1=C\c1ccc(SCc2ccco2)o1	RTF Ca sens inh 50
Cc1cccc(C2(c3cccc(C)c3)OC(=O)c3ccccc32)c1	Myeloid diff 2 active
COC(=O)C1=C(C(=O)c2ccccc2)C(c2ccc(O)c(OC)c2)n2nnnc2N1 (stereo not drawn)	CRFR2-BP antag 98
COc1ccc(-c2nc3c(=O)n(C)c(=O)[nH]c3n2CCc2ccccc2)cc1	none
O=C(NCC(c1ccco1)N1CCCC1)c1cc2ccccc2s1 (stereo not drawn)	none
CN1CCN(CCNC(=O)Cn2c(=O)c3cccn3c3ccc(F)cc32)CC1	none
NC(=O)c1ccsc1NC(=O)COC(=O)Cc1cccc2ccccc12	none
Cc1cc(C)c2cc(C#N)c(N3CCCN(C(=O)c4cnccn4)CC3)nc2c1	Myeloid diff 2 active
COc1c2ccc(C(=O)NCCCCc3ccccc3)cc2nn1C	Myeloid diff 2 active
CCOc1ccc(NC(=O)Nc2cc(C(C)C)c(O)cc2C)cc1	Myeloid diff 2 inconclusive
CC(C)OC(=O)N(C)C[C@@H]1OCc2cnnn2CCCC(=O)N([C@H](C)CO)C[C@H]1C	none (no result: cardiac RTF act, RTF Ca sens inh)
COc1ccc(S(=O)(=O)N2CCOCC2)cc1NC(=O)CSc1cccc[n+]1[O-]	none
O=c1/c(=C/c2ccccn2)sc2nc3ccccc3n12	none
O=C(C1=C(O)C(=O)N(CCc2ccccc2)C1c1ccncc1)c1cc2ccccc2o1 (stereo not drawn)	none
O=C(NC(C(=O)N/N=C/c1ccccc1)c1n[nH]c(=O)c2ccccc12)c1ccccc1 (stereo not drawn)	CRFR2-BP ag 98
Cc1sc2nc(COC(=O)c3cccc(OC(F)F)c3)[nH]c(=O)c2c1C	none
CC(=O)Nc1ccc(S(=O)(=O)NCCSCc2ccco2)cc1	none
OCCC1CN(Cc2cccn2-c2ncccn2)CCN1CCc1ccccc1 (stereo not drawn)	none
O=C1OC(c2ccccc2)(c2ccccc2)c2ccccc21	none
CC(=O)Nc1ccc2nc3c(=O)n(C)c(=O)n(C)c3nc2c1	Myeloid diff 2 active
CC(=O)N1CC=C2C(C#N)=C(N)C(C#N)(C#N)[C@H](c3ccoc3)[C@H]2C1	none
CSCCC(NC(=O)c1ccccc1Cl)C(=O)NNC(=O)c1ccncc1 (stereo not drawn)	none
CN1c2ccccc2C(O)=C(C(=S)Nc2ccc(Cl)cc2)S1(=O)=O	CRFR2-BP antag 59
O=C(Cc1ccccc1[N+](=O)[O-])OCC(=O)c1ccccc1Br	none
CCOC(=O)N1CCN(Cc2nc3c(c(=O)n(C)c(=O)n3C)n2CCC(C)C)CC1	CRFR2-BP antag 129.4
CC(=C/c1ccco1)/C=N/NC(=O)c1ccncc1	none (no result: cardiac RTF act, RTF Ca sens inh)
Cc1ccc2oc(C(=O)NCC(c3ccco3)N3CCCC3)c(C)c2c1 (stereo not drawn)	Myeloid diff 2 active
CC(C)(C)c1ccc(S(=O)(=O)N2CCNC(=O)C2)cc1	none
COC(=O)[C@H](NC(=O)c1cc(-c2ccccc2)sc1N)C(C)C	none (no result: CRFR2-BP ag, cardiac RTF act, CRFR2-BP antag, RTF Ca sens inh)
NNC(=O)c1ccc(COc2cccc3cccnc23)cc1	Myeloid diff 2 active
COCCNc1nc2c(c(=O)n(Cc3cccc(Br)c3)c(=O)n2C)n1C	none
CC(=O)c1ccc(S(=O)(=O)N2CCN(C(=O)CCC3CCCC3)CC2)cc1	none
CCOc1ccccc1NC(=O)CN1C(=O)NC(Cc2c[nH]c3ccccc23)C1=O (stereo not drawn)	none
CC1(C)Cc2c(sc(NC(=O)c3ccc(C(=O)c4ccccc4)cc3)c2C(N)=O)C(C)(C)N1	Myeloid diff 2 active
CCOc1ccc(NC(=O)c2cc(F)c(F)cc2Cl)cc1OCC	none
Cn1cc(/C=C2\SC(=S)N(N3CCOCC3)C2=O)c2ccccc21	none
CC(=O)c1cccc(NC(=S)NC(=O)Cc2ccccc2)c1	none
Cc1nn(C(=O)c2c(-c3ccccc3)noc2C)c(C)c1N=Nc1cc(C(F)(F)F)cc(C(F)(F)F)c1	CRFR2-BP antag 53
COCCCNC(=O)CC1C[C@H](C(=O)N(C(C)C)C(C)C)[C@@]2(C)c3[nH]c4ccc(OC)cc4c3CCN2C1=O (stereo partly drawn)	none
C[C@H](NC(=O)C1CCN(S(=O)(=O)c2ccccc2)CC1)C(=O)NCc1ccncc1	none (no result: cardiac RTF act, RTF Ca sens inh)
COc1ccc(CCNC(=O)c2ccc3nc(-c4ccco4)c(-c4ccco4)nc3c2)cc1OC	RTF Ca sens inh 20
N#C/C(=C/c1cn(-c2ccccc2)nc1-c1cccc(OCc2ccc(F)cc2)c1)C(=O)NCCCn1ccnc1	none
Cc1cc2nc3c(=O)[nH]c(=S)[nH]c3nc2cc1NC(=O)C(F)(F)F	cardiac RTF act 65
